Here are results for 5 molecules from PubChem BioAssay (EPA / NIEHS).

By AC50 is commonly meant the concentration giving half of the maximal activity seen.

Experiment [1] can be described thus: ATG_NFI_CIS: Attagene CIS-FACTORIAL HepG2 Assay for human Nuclear Factor I (NFI) (AID 2282989). To be noted: HepG2 cis-regulatory reporter, NFI response element transcription; actives raise or lower the signal. The method, boiled down:
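Read-out: reporter mRNA via RT-PCR plus capillary electrophoresis with fluorescence detection. Transiently transfected HepG2 (endogenous TF activity on cis promoters), 24 h compound exposure; gain or loss of signal fitted against DMSO.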

Experiment [2] addresses Myc proto-oncogene protein (Homo sapiens) (UniProt P01106). Nature of the experiment: ATG_Myc_CIS: Attagene CIS-FACTORIAL HepG2 Assay for human Myelocytomatosis (Myc) Proto-Oncogene Transcription Factor (AID 2282990). Conditions: HepG2, Attagene cis-reporter transcription factor activity; actives raise or lower the signal. The method, boiled down: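 After 24 h chemical treatment of HepG2 cells carrying multiplexed cis-regulated reporter constructs, reporter transcripts quantified by RT-PCR and capillary electrophoresis of fluorescent fragments. Gain or loss fitted against DMSO baseline.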

Experiment [3] is described as follows: ATG_NRF2_ARE_CIS: Attagene CIS-FACTORIAL HepG2 Assay for human Nuclear Factor Erythroid 2 Related Factor 2 (NFR2) response to Antioxidant Response Elements (ARE) (AID 2282992).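 On AC50: reporter mRNA level measured by RT-PCR and capillary electrophoresis fluorescence.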 To be noted: HepG2 Attagene ARE/NRF2 reporter, transcription factor activity; actives raise or lower the signal. The method, boiled down: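 Fluorescence intensity of reporter-specific cDNA fragments, separated by capillary electrophoresis, reflects mRNA induction in transfected HepG2 cells at 24 h. Activity is fitted bidirectionally, DMSO serving as baseline.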

Experiment [4] is described as follows: ATG_Oct_MLP_CIS: Attagene CIS-FACTORIAL HepG2 Assay for human Octamer-Binding Transcription Factor (Oct) (AID 2282993). Conditions: HepG2 Attagene cis-factorial Oct reporter, mRNA; actives raise or lower the signal. In short, it runs like this:
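Read-out: reporter mRNA via RT-PCR plus capillary electrophoresis of 6-FAM-labelled fragments. Transiently transfected HepG2, 24 h exposure, endogenous TF activity on cis elements. Gain or loss of signal fitted relative to DMSO.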

In experiment [5] the target is Cellular tumor antigen p53 (Homo sapiens) (UniProt P04637). The experiment can be described thus: ATG_p53_CIS: Attagene CIS-FACTORIAL HepG2 Assay for human p53 Transcription Factor (AID 2282994). To be noted: HepG2 p53 cis-element reporter, Attagene mRNA; actives raise or lower the signal. The method, boiled down: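 Transiently transfected HepG2 (multiple cis reporter transcription units); exposure 24 h; reporter RNA via RT-PCR, 6-FAM extension, 2 h HpaI digest at 37 C, CE detection; DMSO baseline.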
Cellular tumor antigen p53 (Homo sapiens), sequence (P04637 whole entry, looked up): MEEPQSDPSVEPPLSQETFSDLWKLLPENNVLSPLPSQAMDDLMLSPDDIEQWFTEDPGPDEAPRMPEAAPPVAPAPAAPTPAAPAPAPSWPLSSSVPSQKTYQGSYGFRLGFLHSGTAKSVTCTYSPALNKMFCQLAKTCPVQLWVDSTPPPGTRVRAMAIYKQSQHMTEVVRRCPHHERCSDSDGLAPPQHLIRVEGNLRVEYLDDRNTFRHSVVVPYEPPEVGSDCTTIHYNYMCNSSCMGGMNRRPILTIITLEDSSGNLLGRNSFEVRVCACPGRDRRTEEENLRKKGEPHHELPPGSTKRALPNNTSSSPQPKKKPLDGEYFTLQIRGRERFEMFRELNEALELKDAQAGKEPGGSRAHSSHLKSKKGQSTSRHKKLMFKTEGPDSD

Experiment [6] has as its target human Peroxisome Proliferator-activated Receptor alpha (PPARa), PPARA (gene 5465) (UniProt Q07869). The experiment can be described thus: ATG_PPARa_TRANS: Attagene TRANS-FACTORIAL HepG2 Assay for human Peroxisome Proliferator-activated Receptor alpha (PPARa) (AID 2283001; active means hit-call score of the fitted dose curve at least 0.9, where 1 is the maximum;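 on AC50: potency for gain of reporter signal over DMSO so agonist or activator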). In short, it runs like this:
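Reporter transcripts quantified by RT-PCR plus capillary electrophoresis after 24 h treatment, fitted upward relative to DMSO. Cells: human HepG2 transiently carrying multiple GAL4-UAS reporter units driven by NR-Gal4 chimeras.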

The target of experiment [7] is human Peroxisome Proliferator-activated Receptor delta (PPARd), PPARD (gene 5467) (UniProt Q03181). Nature of the experiment: ATG_PPARd_TRANS: Attagene TRANS-FACTORIAL HepG2 Assay for human Peroxisome Proliferator-activated Receptor delta (PPARd) (AID 2283002; active means hit-call score of the fitted dose curve at least 0.9, where 1 is the maximum). The method, boiled down: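 Read-out is induced reporter mRNA, quantified by RT-PCR with fluorescent labelling and capillary electrophoresis after 24 h dosing. Cells are HepG2 transiently carrying multiple GAL4-UAS reporter units driven by exogenous NR-GAL4 chimeras; DMSO serves as baseline.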
human Peroxisome Proliferator-activated Receptor delta (PPARd), PPARD (gene 5467), sequence (Q03181 whole entry, looked up, the tested form may be a part): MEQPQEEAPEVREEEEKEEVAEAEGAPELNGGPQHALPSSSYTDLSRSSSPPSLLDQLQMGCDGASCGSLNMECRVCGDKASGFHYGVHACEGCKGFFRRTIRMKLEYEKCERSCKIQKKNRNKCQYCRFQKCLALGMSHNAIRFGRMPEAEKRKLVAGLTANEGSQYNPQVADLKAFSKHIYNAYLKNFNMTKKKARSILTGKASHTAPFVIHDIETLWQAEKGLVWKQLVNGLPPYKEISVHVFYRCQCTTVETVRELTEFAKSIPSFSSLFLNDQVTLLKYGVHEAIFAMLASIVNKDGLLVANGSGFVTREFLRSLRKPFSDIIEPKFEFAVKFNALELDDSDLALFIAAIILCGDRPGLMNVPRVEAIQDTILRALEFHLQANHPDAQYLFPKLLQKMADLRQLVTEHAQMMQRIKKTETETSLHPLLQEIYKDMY

Experiment [8] has as its target Retinoic acid receptor alpha (Homo sapiens) (UniProt P10276). The experiment can be described thus: ATG_RARa_TRANS: Attagene TRANS-FACTORIAL HepG2 Assay for human Retinoic Acid Receptor alpha (RARa) (AID 2283005; active means hit-call score of the fitted dose curve at least 0.9, where 1 is the maximum). In short, it runs like this: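 Reporter transcripts, measured by RT-PCR with fluorescent labeling and capillary electrophoresis after 24 h dosing, reflect activity of an exogenous human RARa–GAL4 fusion in transiently transfected HepG2. Fitted for increase relative to DMSO.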

For experiment [9], the target named is Peroxisome proliferator-activated receptor gamma (Homo sapiens) (UniProt P37231). Nature of the experiment: ATG_PPARg_TRANS: Attagene TRANS-FACTORIAL HepG2 Assay for human Peroxisome Proliferator-activated Receptor-gamma (PPARg) (AID 2283007; active means hit-call score of the fitted dose curve at least 0.9, where 1 is the maximum). The method, boiled down: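 Human hepatoma HepG2, transient MRTU transfection, 24 h treatment. mRNA reporter signal by RT-PCR plus capillary electrophoresis, fluorescence detection; fitted for increase over DMSO negative control.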
Peroxisome proliferator-activated receptor gamma (Homo sapiens), sequence (P37231 whole entry, looked up): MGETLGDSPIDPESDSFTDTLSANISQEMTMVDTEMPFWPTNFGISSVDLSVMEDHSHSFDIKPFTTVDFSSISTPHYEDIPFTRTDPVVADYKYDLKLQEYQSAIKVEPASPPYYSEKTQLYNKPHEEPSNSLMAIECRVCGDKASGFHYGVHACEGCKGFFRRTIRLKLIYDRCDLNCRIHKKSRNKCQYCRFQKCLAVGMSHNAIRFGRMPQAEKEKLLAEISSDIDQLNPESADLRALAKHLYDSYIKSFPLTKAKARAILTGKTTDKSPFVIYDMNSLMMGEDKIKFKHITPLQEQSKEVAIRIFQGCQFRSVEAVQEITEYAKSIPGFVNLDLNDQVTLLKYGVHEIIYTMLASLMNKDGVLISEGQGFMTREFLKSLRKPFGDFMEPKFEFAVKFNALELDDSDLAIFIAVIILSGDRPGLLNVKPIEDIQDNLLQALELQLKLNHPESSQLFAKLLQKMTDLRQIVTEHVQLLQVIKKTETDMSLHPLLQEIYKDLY

The target in experiment [10] is Nuclear receptor subfamily 1 group I member 2 (Homo sapiens) (UniProt O75469). Nature of the experiment: ATG_PXR_TRANS: Attagene TRANS-FACTORIAL HepG2 Assay for human Pregnane X Receptor (PXR) (AID 2283008; active means hit-call score of the fitted dose curve at least 0.9, where 1 is the maximum). The method, boiled down:
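Transient HepG2 transfectants carrying multiplexed reporter transcription units; PXR activity read through a Gal4 chimera. 24 h exposure. RT-PCR/CE fluorescence; upward curve fit referenced to DMSO.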

Experiment [11] deals with human RAR-related Orphan Receptor beta (RORb), RORB (gene 6096) (UniProt Q92753). The experiment can be described thus: ATG_RORb_TRANS: Attagene TRANS-FACTORIAL HepG2 Assay for human RAR-related Orphan Receptor beta (RORb) (AID 2283010; active means hit-call score of the fitted dose curve at least 0.9, where 1 is the maximum). In short, it runs like this:
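Read-out is reporter mRNA induction, quantified by RT-PCR with fluorescent capillary electrophoresis, 24 h post-dose in transiently transfected HepG2 expressing exogenous NR-Gal4 chimera. Activity fitted upward versus DMSO.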

The target of experiment [12] is human Retinoic Acid Receptor beta (RARb), RARB (gene 5915) (UniProt P10826). The experiment can be described thus: ATG_RARb_TRANS: Attagene TRANS-FACTORIAL HepG2 Assay for human Retinoic Acid Receptor beta (AID 2283004; active means hit-call score of the fitted dose curve at least 0.9, where 1 is the maximum). In short, it runs like this:
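Induction of reporter mRNA from a chimeric RARb-Gal4 construct was measured by RT-PCR, FAM labelling, HpaI digestion and capillary electrophoresis. Measurements followed 24 h compound treatment of transiently transfected human HepG2 liver cells, with DMSO as baseline.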

Experiment [13] has as its target human Retinoic Acid Receptor gamma (RARg), RARG (gene 5916) (UniProt P13631). The experiment can be described thus: ATG_RARg_TRANS: Attagene TRANS-FACTORIAL HepG2 Assay for human Retinoic Acid Receptor gamma (RARg) (AID 2283009; active means hit-call score of the fitted dose curve at least 0.9, where 1 is the maximum). The method, boiled down:
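Transactivation of exogenous RARg-Gal4 fusion measured as reporter transcript induction after 24 h in transfected HepG2 cells. RNA reverse-transcribed, amplified, fluorescently labeled and resolved by capillary electrophoresis; increase relative to DMSO.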

Experiment [14] is described as follows: BSK_3C_uPAR: BioMAP Diversity Plus: 3C Assay for Urokinase-type plasminogen activator receptor (uPAR) Biomarker Activity (AID 2282998). To be noted: BioMAP 3C HUVEC, uPAR biomarker ELISA; actives raise or lower the signal. In short, it runs like this:
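HUVEC primary cells; 24 h post-dose; uPAR by ELISA; gain or loss of signal fitted bidirectionally vs DMSO baseline.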

Experiment [15] can be described thus: BSK_3C_VCAM1: BioMAP Diversity Plus: 3C Assay for Vascular cell adhesion molecule 1 (VCAM1) Biomarker Activity (AID 2282999). Conditions: BioMAP 3C HUVEC, VCAM1 ELISA, cytokine-stimulated; actives raise or lower the signal. The method, boiled down: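 Activity fitted in both directions relative to DMSO, with ELISA measurement of the surface marker on primary HUVEC (3C) at 24 h post-treatment; parallel SRB staining (0.1% SRB, TCA-fixed, 560 nm) flagged overt cytotoxicity.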
(An ELISA detects its analyte on a solid surface through an enzyme-linked reagent.)

Experiment [16] is described as follows: BSK_4H_Eotaxin3: BioMAP Diversity Plus: 4H Assay for Eotaxin 3 Biomarker Activity (AID 2283000).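 On outcome: CCL26 protein level quantified by ELISA in parallel with SRB cytotoxicity check.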 To be noted: primary human endothelial cells (HUVEC); actives raise or lower the signal. In short, it runs like this: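 Human umbilical vein endothelial cells (BSK_4H system) dosed with test chemical; Eotaxin-3 (CCL26) measured by ELISA 24 h after dosing. Bidirectional curve fitting relative to DMSO negative control as baseline.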

Read-out in experiment [17]: Intercellular Adhesion Molecule 1 (ICAM1), ICAM1 (gene 3383)
The experiment can be described thus: BSK_3C_ICAM1: BioMAP Diversity Plus: 3C Assay for Intercellular Adhesion Molecule 1 (ICAM1) Biomarker Activity (AID 2283003). Conditions: primary human endothelial cells (HUVEC); actives raise or lower the signal. In short, it runs like this: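 ELISA readout of ICAM1 in human umbilical vein endothelial cells in the 3C system, taken 24 h post-dose. Gain or loss of signal versus DMSO was fitted in both directions, with SRB total-protein staining run in parallel.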

Experiment [18] is described as follows: BSK_3C_Proliferation: Cell Proliferation Assessment in the BioMAP Diversity Plus: 3C Assay (AID 2283006).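 On AC50: potency may reflect either rise or fall in cell number versus DMSO.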 To be noted: primary human endothelial cells (HUVEC). The method, boiled down:
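Proliferation as total protein: sulforhodamine B (0.1%) stain of TCA-fixed subconfluent human umbilical vein endothelial cells, absorbance 560 nm, 48 h after dosing. Activity fitted in both directions against DMSO baseline.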

Experiment [19] is described as follows: ATG_NF_kB_CIS: Attagene CIS-FACTORIAL HepG2 Assay for human Nuclear Factor Kappa B (NF-kB) (AID 2282991). To be noted: HepG2 Attagene cis-factorial NF-kB reporter mRNA; actives raise or lower the signal. The method, boiled down: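 Multiplexed cis-reporter assay in transiently transfected HepG2. 24 h treatment; RNA isolated, RT-PCR, labelled fragments resolved by CE. DMSO baseline.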

The target in experiment [20] is human RAR-related Orphan Receptor gamma (RORg), RORC (gene 6097) (UniProt P51449). Nature of the experiment: ATG_RORg_TRANS: Attagene TRANS-FACTORIAL HepG2 Assay for human RAR-related Orphan Receptor gamma (RORg) (AID 2283011; active means hit-call score of the fitted dose curve at least 0.9, where 1 is the maximum). The method, boiled down:
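Reporter transcripts from a transfected RORg-GAL4 chimera in HepG2 cells were quantified 24 h after dosing by RT-PCR, 6-FAM labelling, HpaI digestion and capillary electrophoresis; increases over DMSO baseline were fitted.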

Molecules are shown by their SMILES. Inconclusive results are not listed. The source made the active and inactive calls. How the source made its calls, unless noted: active means hit-call score of the fitted dose curve at least 0.9, where 1 is the maximum; inactive means score below 0.9.

human Retinoic Acid Receptor gamma (RARg), RARG (gene 5916), sequence (P13631 whole entry, looked up, the tested form may be a part): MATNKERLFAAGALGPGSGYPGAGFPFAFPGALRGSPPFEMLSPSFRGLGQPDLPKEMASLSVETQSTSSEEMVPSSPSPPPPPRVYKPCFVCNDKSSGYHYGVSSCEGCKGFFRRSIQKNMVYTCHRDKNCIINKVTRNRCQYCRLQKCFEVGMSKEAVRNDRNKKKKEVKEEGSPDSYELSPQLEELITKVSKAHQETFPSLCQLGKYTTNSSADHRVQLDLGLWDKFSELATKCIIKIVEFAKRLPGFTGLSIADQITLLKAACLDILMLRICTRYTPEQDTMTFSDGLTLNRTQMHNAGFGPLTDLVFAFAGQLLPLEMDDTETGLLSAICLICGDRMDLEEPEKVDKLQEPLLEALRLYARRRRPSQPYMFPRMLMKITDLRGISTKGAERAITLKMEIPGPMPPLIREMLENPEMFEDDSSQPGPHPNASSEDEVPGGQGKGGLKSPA
Nuclear receptor subfamily 1 group I member 2 (Homo sapiens), sequence (O75469 whole entry, looked up, the tested form may be a part): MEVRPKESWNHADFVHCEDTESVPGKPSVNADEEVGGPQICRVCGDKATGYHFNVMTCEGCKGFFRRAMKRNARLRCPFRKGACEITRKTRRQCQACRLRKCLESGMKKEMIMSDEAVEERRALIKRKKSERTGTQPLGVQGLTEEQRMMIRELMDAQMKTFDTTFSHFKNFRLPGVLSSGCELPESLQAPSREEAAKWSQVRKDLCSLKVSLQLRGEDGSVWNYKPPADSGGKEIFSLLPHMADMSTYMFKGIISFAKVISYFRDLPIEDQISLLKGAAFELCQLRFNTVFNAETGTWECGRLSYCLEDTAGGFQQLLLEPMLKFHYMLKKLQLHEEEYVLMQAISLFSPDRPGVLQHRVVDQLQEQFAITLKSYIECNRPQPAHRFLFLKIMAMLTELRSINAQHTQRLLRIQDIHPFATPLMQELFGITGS
human Peroxisome Proliferator-activated Receptor alpha (PPARa), PPARA (gene 5465), sequence (Q07869 whole entry, looked up, the tested form may be a part): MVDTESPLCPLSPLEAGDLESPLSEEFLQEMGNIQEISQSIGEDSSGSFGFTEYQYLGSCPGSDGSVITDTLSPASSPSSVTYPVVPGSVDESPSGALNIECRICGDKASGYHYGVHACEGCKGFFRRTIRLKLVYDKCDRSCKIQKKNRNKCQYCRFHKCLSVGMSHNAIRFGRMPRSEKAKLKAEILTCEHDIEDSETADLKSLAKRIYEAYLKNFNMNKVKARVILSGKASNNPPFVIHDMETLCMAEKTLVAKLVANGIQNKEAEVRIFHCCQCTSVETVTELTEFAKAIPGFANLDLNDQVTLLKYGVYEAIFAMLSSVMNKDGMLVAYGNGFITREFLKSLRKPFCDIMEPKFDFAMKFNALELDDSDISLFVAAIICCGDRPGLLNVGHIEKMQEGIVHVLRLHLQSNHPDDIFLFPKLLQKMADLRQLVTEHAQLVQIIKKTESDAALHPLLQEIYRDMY
Myc proto-oncogene protein (Homo sapiens), sequence (P01106 whole entry, looked up, the tested form may be a part): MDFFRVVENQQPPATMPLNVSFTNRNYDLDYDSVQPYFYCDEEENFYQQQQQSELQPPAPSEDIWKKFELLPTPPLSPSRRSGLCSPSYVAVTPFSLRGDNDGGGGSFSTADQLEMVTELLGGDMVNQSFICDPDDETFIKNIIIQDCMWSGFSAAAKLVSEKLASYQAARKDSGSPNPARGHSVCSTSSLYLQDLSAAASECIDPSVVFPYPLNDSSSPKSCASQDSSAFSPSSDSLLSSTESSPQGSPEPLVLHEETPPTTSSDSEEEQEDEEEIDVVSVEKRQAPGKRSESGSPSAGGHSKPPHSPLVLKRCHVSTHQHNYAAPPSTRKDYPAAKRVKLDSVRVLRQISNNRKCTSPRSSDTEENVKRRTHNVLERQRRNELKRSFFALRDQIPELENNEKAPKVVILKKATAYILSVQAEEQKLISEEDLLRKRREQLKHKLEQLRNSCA
Retinoic acid receptor alpha (Homo sapiens), sequence (P10276 whole entry, looked up, the tested form may be a part): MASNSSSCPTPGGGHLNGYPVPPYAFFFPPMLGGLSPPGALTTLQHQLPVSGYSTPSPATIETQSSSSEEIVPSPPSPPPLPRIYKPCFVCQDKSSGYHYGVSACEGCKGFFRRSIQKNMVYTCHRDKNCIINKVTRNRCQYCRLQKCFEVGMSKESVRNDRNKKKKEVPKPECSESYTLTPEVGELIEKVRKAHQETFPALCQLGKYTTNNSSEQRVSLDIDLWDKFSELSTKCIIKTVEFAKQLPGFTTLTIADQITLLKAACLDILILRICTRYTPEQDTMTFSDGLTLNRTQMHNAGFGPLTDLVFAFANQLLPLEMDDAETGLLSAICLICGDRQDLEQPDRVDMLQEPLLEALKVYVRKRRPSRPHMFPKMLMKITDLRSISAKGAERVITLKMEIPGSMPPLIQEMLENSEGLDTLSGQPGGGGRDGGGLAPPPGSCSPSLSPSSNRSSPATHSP
human Retinoic Acid Receptor beta (RARb), RARB (gene 5915), sequence (P10826 whole entry, looked up, the tested form may be a part): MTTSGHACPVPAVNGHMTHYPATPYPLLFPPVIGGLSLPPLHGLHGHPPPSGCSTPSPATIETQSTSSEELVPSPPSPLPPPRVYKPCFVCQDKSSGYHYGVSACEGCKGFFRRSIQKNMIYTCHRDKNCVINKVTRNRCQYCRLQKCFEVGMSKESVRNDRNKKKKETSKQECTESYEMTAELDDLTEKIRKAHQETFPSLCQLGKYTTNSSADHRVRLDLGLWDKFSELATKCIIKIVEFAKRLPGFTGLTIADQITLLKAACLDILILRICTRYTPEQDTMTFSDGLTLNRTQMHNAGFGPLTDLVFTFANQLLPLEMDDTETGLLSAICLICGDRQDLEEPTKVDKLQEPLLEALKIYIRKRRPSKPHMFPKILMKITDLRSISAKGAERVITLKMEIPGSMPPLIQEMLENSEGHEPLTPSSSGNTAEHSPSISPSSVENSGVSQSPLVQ
human RAR-related Orphan Receptor gamma (RORg), RORC (gene 6097), sequence (P51449 whole entry, looked up, the tested form may be a part): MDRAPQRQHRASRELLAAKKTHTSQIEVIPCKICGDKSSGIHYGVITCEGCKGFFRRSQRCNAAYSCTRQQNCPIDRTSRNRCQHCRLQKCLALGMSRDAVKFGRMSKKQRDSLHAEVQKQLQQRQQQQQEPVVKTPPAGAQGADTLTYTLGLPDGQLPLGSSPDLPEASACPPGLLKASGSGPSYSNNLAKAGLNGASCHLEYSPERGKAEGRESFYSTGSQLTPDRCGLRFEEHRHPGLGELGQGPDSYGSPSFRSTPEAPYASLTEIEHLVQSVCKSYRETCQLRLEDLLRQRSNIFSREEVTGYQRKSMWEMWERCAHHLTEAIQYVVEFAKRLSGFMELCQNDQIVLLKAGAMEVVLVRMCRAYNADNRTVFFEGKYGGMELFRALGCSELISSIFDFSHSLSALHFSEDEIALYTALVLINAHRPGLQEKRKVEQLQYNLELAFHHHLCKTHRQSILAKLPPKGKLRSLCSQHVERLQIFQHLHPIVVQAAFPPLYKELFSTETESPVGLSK

As to `O=C1CCCCCCCCCCCCCCCO1`, the molecule was called inactive in [1], in [2], in experiment [4], in experiment [5], in [8] and in experiment [10]. Further, the molecule was classed as inactive in [11]. For the same molecule, the concentration at half-maximal activity (AC50) in experiment [3] is 65.2 µM (active); in [6], 54 µM (active); in experiment [7] it was 143 µM (active); in experiment [9], 100 µM (active).
As to `O=C1c2cccc(O)c2C(=O)c2c(O)cc(CO)cc21`, the molecule was classed as inactive in experiment [1], in [2], in experiment [4], in experiment [5], in [6] and in experiment [12]. Further, the call in experiment [8] and in experiment [13] was inactive. For the same molecule, the AC50 was 6.09 µM (active) in [3] and 5.78 µM (active) in [10].
With `c1ccc(-c2ccccn2)nc1`, the molecule was classed as inactive in [1], in experiment [2], in [3], in experiment [4], in experiment [5] and in experiment [14]. The result in experiment [15], in [6], in experiment [7], in experiment [17], in experiment [8] and in experiment [10] was inactive. Also, the molecule was called inactive in experiment [13]. Besides, the values for the AC50 in experiment [16] and in experiment [18] were 20 µM (active) and 29 µM (active), respectively.
For `CC1=CC[C@H]2C[C@@H]1C2(C)C`, the outcome in [1], in experiment [2], in [19], in experiment [4], in experiment [8] and in experiment [9] was inactive. Moreover, the molecule was classed as inactive in experiment [10] and in [20].
With `CCCCCCCCc1ccc(Nc2ccc(CCCCCCCC)cc2)cc1`, the result in experiment [1], in [2], in [3], in experiment [4], in experiment [5] and in experiment [14] was inactive. Moreover, the result in [15], in experiment [16], in experiment [17], in experiment [12], in experiment [8] and in experiment [18] was inactive. For the same molecule, the outcome in experiment [9] and in experiment [13] was inactive. Also, the AC50 in [10] is 1.68 µM (active).
